Compounds without any hit were thinned out: in the full panel of roughly 83,000, 20% have a hit.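 Results are percent growth after 48 hours of single-concentration exposure. 100 means growth as in untreated cells, lower positive values show inhibition; negative values down to -100 show cell death.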 A number with no mark means an inactive call. Activity calls are given as the source filed them. The calls were made as follows: active = growth percent below 10; inactive = the rest.

Growth data for 37 compounds are collected here from PubChem BioAssay (NCI).

This assay relates to T-47D breast. The experiment in a line: NCI-60 one-dose screen, 48 h (100 = growth as untreated, 0 = no growth, -100 = all killed). To be noted: 10 µM.
For `O=C(/C=C/Nc1ccc(F)cc1F)c1ccc2c(c1)Nc1ccccc1S2`, the growth is 80.1%.

Take `C=C1CC[C@H](C(=C)C)[C@H]2C=C(C)C(=O)C3=C(C(=O)[C@@](C)(O)C3)[C@H]12`: the growth is -59.3% (active). The result for `CN(CCO)c1oc(-c2ccccc2)nc1[P+](c1ccccc1)(c1ccccc1)c1ccccc1` reads 0.664% (active). Then `O=C(CNc1nc(-c2ccccc2)cs1)Nc1ccc([N+](=O)[O-])cc1Cl`, with 12.5%; and `COc1ccc(CCN2C(=O)/C(=C/c3csc(C#N)n3)SC2=S)cc1OC`, with -7.6% (active). Then `Cc1ccc([N+](=O)[O-])c(C(=O)Nc2ccc(-c3ccc4c(c3)NC(=O)/C4=C\c3ccc[nH]3)cc2)c1`, with -15.7% (active). Turning to `COc1ccc(-c2nc(S(=O)(=O)c3ccccc3)c(S(C)(=O)=O)o2)cc1`, the growth was -64.5% (active).

Regarding `Cc1ccc(-c2ccc(SCC(=O)Nc3ccc(Cl)c(C(F)(F)F)c3)nn2)cc1`, the growth is 26.2%. The result for `Cc1ccn2c(C(=O)c3ccc(Br)cc3)cc(-c3cc(-c4ccc(N(C)C)cc4)c(C#N)c(N)n3)c2c1` reads 50.5%; that for `O=c1[nH]c2ccccc2cc1CSc1ccc(Nc2nccc(-c3ccc(Cl)cc3)n2)cc1`, -10.3% (active). Then `CC1(C)CC[C@]2(C(=O)Nc3ccccc3)CC[C@]3(C)C(=CC[C@@H]4[C@@]5(C)CC[C@H](N)C(C)(C)[C@@H]5CC[C@]43C)[C@H]2C1`, with 81.5%; and `Cc1ccc(NC(=O)NCn2c(=O)[nH]c3ccccc3c2=O)cc1`, with 79.6%; and `COc1cc(/C=C/C(=O)c2cc(OC)c(OC)c(OC)c2)ccc1Oc1nc(Nc2ccc(F)cc2)nc(N(C)C)n1`, with 25.9%. Then `Cn1cc(/C=N/Nc2ccnc3cc(Cl)ccc23)c2ccccc21`, with -60.9% (active). For `N#Cc1ccc(-c2nn(-c3ccc(C(=O)O)cc3)cc2CNc2cc(Cl)cc(C(F)(F)F)c2)cc1`, the growth was 8.34% (active). Then `O=C1NC(=NC23CC4CC(CC(C4)C2)C3)N/C1=C\c1ccc2ncccc2n1`, with -9.66% (active). The result for `COc1ccc(/C=C/C(=O)c2ccc(NC(=O)CN3C(=O)NC(C)(c4ccccc4)C3=O)cc2)cc1` (configuration not stated) reads 38.6%. The result for `O=C(c1ccc(Cl)cc1)C1[C@H](c2ccccc2Br)[C@@H](c2ccccc2)NC12C(=O)Nc1ccc(Cl)cc12` (some centres not stated) reads 22%; that for `O=C1CCC(N2Cc3cc(NC(=O)COc4ccccc4)ccc3C2=O)C(=O)N1` (configuration not stated), 49.2%.

In the case of `CC1(c2ccccc2)NC(=O)N(CC(=O)Nc2ccc(C(=O)/C=C/c3ccc(Cl)cc3)cc2)C1=O` (configuration not stated), the growth is 10.4%.

As for `C#CCNC(=O)CCC(=O)OC[C@]12CC[C@@H](C(=C)C)[C@@H]1C1CC[C@@H]3[C@@]4(C)CCCNC(C)(C)[C@@H]4CC[C@@]3(C)[C@]1(C)CC2` (some centres not stated), the growth is 10.9%. The result for `CCCn1c(=O)c2[nH]c(-c3ccc(OCc4nc5ccc(F)cc5[nH]4)cc3)nc2n(CCC)c1=O` reads -17.8% (active); that for `COC[C@@H](CC(C)C)N=C1NC(=O)/C(=C/c2ccc3ncsc3c2)N1`, -7.77% (active). Then `COc1ccc(C=CC(=O)c2ccc(-n3c(C)nc4c(cnn4-c4ccccc4)c3=O)cc2)cc1`, with 34.7%; and `O=C(c1ccc(Cl)cc1)C1[C@H](c2ccccc2Br)[C@@H](c2ccccc2)NC12C(=O)Nc1ccc(Br)cc12` (some centres not stated), with 21.3%.

Turning to `O=C(Nc1cccc(C(F)(F)F)c1)c1cncc(C#Cc2cnc3ccc(N4CCOCC4)nn23)c1`, the growth was 1.64% (active). Then `N#Cc1c(-c2ccc(F)cc2)nc(SCc2ccc([N+](=O)[O-])cc2)nc1N1CCOCC1`, with 55.5%. Regarding `NS(=O)(=O)c1ccc(NC(=O)CSc2ccc(-c3ccc(Cl)cc3)nn2)c(Br)c1`, the growth was 41.6%. Then `CC(=O)NCC1=C(C)C=C2C(=O)[C@](C)(O)C3(CC3)C(C)=C21`, with -11.8% (active); and `CC(=O)Nc1nc(-c2ccc(N3CCN(C)CC3)c(NS(=O)(=O)c3cccc4c(N(C)C)cccc34)c2)cs1`, with 35.6%; and `O=C(CSc1nnc(-c2ccc3nc(-c4ccc(Cl)cc4)[nH]c3c2)o1)Nc1ccc(Br)cc1`, with 53.7%.

With `COc1cc2c3c(n(CCCNCCO)c(=O)c2cc1OC)-c1nc2c(cc1C3=O)OCO2`, the growth was 1.91% (active). The result for `Cc1ccc(NCC(=O)Nn2c(COc3ccccc3)nc3ccccc3c2=O)cc1` reads 82.6%; that for `O=C(c1ccccc1)n1ccc(-c2cc3cc(Br)ccc3oc2=O)n1`, 1.35% (active); that for `Cc1ccc(CSc2nc(Cl)c(C#N)c(-c3ccc(F)cc3)n2)cc1`, 31.3%. The result for `COc1cc(/C=C/C(=O)c2ccc(F)cc2)ccc1Oc1nc(Nc2ccc(F)cc2)nc(N(C)C)n1` reads 28.5%; that for `COc1cc2oc(-c3cccc(C(=O)Nc4ccc(Cl)cc4)c3)cc(=O)c2c(OCCNC(=O)CNC(=O)OC(C)(C)C)c1OC`, 59%.
